# Screening results (PubChem BioAssay)
# DAX1 inh-1: DAX1 (NR0B1) inhibitors, primary screen, cell-based, HEK293, Gal4-DAX1, luciferase luminescence; hit rate 0.99% among 340,000; Nuclear receptor subfamily 0 group B member 1 (Homo sapiens), P51843; inhibition, % at 6.75 µM; AID 504766, 2011; HEK293 Gal4-DAX1 luciferase reporter;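 active = inhibition above the mean over all tested compounds plus 3 SD, cut at about 4.2% in these data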;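 also: inhibition shows as a rise in luminescence from relieved DAX1 repression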
# Target sequence (P51843 207-470 limits assumed): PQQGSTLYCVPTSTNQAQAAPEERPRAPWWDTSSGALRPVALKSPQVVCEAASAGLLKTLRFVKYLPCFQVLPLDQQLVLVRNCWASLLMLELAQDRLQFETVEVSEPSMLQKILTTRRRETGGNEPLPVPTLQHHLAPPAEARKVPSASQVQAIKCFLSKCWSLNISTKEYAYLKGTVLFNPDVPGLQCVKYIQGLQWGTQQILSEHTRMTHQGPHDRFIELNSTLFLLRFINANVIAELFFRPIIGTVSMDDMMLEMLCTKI
# SMARCA2 activ: SMARCA2 (BRM) function activators, primary screen, cell-based, luminescence, high throughput; activation, % at 9.1 µM; hit rate 1% among 370,000; MG213 cells, MMTV-luciferase reporter, dexamethasone, overnight; in the data active = activation above about 7.8%
# DAX1 inh-2: DAX1 (NR0B1) inhibitors on StAR promoter, primary screen, cell-based, luminescence, SF-1 (NR5A1), full-length DAX-1. HEK293T StAR-luciferase reporter, SF-1/DAX-1 repression relief. inhibition, % at 6.8 µM. hit rate 1.1% among 370,000. AID 652010, 2013;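 active = inhibition above the mean over all tested compounds plus 3 SD, cut at about 3.6% in these data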;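 also: higher inhibition means more luminescence from relief of DAX-1 repression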
# hcDAF-12 act: H. contortus DAF-12 nuclear receptor activators, primary screen, cell-based, luminescence, HEK293, lit1-tk-luc reporter | HEK293 hcDAF-12 lit1-tk-luc reporter; 0% DMSO, 100% Δ7-dafachronic acid | activation, % at 6.8 µM | hit rate 1.4% among 370,000 | AID 652067, 2013;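 active = activation above the mean of all tested compounds plus 3 SD, cut at about 5.5% in these data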
# ssDAF-12 act: S. stercoralis DAF-12 nuclear receptor activators, primary screen, cell-based, luminescence, HEK293, GRIP1 co-expression, lit1-tk-luc. HEK293 ssDAF-12/GRIP1 lit1-tk-luc reporter; % of 3 µM dafachronic acid response. activation, % at 6.8 µM. AID 652126, 2013. hit rate 1% among 370,000;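 active = activation above the mean over all tested compounds plus 3 SD, cut at about 0.9% in these data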
# hgDAF-12 ag: H. glycines DAF-12 receptor agonists, primary screen, cell-based, luminescence, HEK293, GAL4 fusion, UAS-luciferase | HEK293 GAL4-hgDAF12 UAS-luciferase reporter, agonist luminescence; normalized to butyrate control | activation, % at 6.8 µM | Nuclear hormone receptor DAF-12 (Heterodera glycines), GAL4 fusion | hit rate 1.8% among 370,000;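 active = activation above a cutoff set at the mean of all screened compounds plus 3 SD, cut at about 10% in these data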
# Numbers stand for hits; . = inactive; / = not tested or not shown. Most compounds without a hit are left out; they make up all but 4.8% or so of the library.
SMILES,DAX1 inh-1,SMARCA2 activ,DAX1 inh-2,hcDAF-12 act,ssDAF-12 act,hgDAF-12 ag
N#Cc1ccccc1NC(=O)c1cc(=O)c2ccccc2o1,.,.,.,.,.,11
CCOC(=O)c1c(N)sc(C(=O)Nc2ccc3c(c2)OCO3)c1C,.,.,.,5.8,.,.
COc1ccccc1CNS(=O)(=O)c1cccs1,5.8,.,.,.,.,.
CCc1ccc(OCc2nnc(SCC(=O)Nc3cccc(C(=O)N4CCOCC4)c3)o2)cc1,.,.,.,.,.,.
O=C1C=C(c2ccc3c(c2)OCCO3)C[C@@H](c2ccc(F)cc2)C1,.,.,.,.,.,.
CNC(=S)N/N=C/c1ccc(C(C)C)cc1,.,.,.,.,.,.
CCCCNC(=O)c1cc2c(-c3ccc(Cl)cc3)nn(C)c2s1,.,.,.,5.9,.,.
O=C(c1ccccc1)N1CCn2c1nc1ccccc12,.,.,.,.,.,.
Cc1ccc2nc(SCC(=O)Nc3cc([N+](=O)[O-])ccc3F)[nH]c2c1,.,.,.,6.1,.,.
COc1ccc(NC(=O)NN2CCN(C)CC2)cc1,.,.,.,.,.,.
O=C(O)c1ccc(-c2nnc(-c3ccccc3)o2)cc1,.,.,.,.,1.0,.
O=C(NCCCCCCOC1=NS(=O)(=O)c2ccccc21)C(=O)Nc1ccccc1,.,.,.,.,.,11
COc1cc(OC)c(NC(=O)c2ccccc2F)cc1Cl,.,.,.,.,.,.
O=C(Nc1ccc2c(c1)OCCO2)c1cc2sccc2n1Cc1ccccc1,.,.,.,.,.,.
CC(C)(C)c1ccc(Oc2coc3cc(OCC(=O)O)ccc3c2=O)cc1,.,.,.,.,.,.
COc1cc([N+](=O)[O-])ccc1NC(=S)Nc1cccc(C(=O)O)c1,.,.,.,7.0,.,.
COCC(=O)Nc1nc2ccccc2s1,.,.,.,6.0,.,.
COc1ccc(C(=O)C[n+]2cccc3cc(OC)ccc32)cc1,.,.,.,.,.,.
Cc1ccc(-c2nn(-c3ccccc3)cc2/C=N/NC(=O)c2ccc(Br)o2)cc1,.,.,.,.,.,.
Cc1ccc(S(=O)(=O)NC(C)(C)CSc2ccccn2)cc1,.,.,.,.,.,.
COc1ccc(-c2nnc(SCC#N)o2)cc1,.,.,.,.,.,.
CC(C)N1CCN(Cc2cc3ccccc3[nH]2)CC1CCO (configuration not stated),.,.,.,.,1.1,.
COc1ccc(/C=N/Nc2ccccc2C(=O)O)cc1Cn1cc([N+](=O)[O-])cn1,.,.,.,.,1.1,.
Cc1cc(C)cc(NC(=O)c2ccc3nc[nH]c3c2)c1,.,.,.,.,.,.
CCC1(c2ccccc2)SC(=O)NC1=O (configuration not stated),.,.,.,.,.,.
SMILES,DAX1 inh-1,SMARCA2 activ,DAX1 inh-2,hcDAF-12 act,ssDAF-12 act,hgDAF-12 ag
CC(=O)c1ccc(NC(=O)[C@@]2(CC(=O)O)CC(/C=C/c3ccccc3)=NO2)cc1,.,.,.,.,.,.
CC(=O)Nc1cc(-c2ccc(F)cc2)cn2c(-c3ccc(F)c(Cl)c3)cnc12,/,.,.,.,.,.
CCOc1ccc(C2NC(=O)C(C#N)=C(S)N2c2cccc(C)c2)cc1OC (configuration not stated),.,.,.,.,.,.
Clc1cccc(-c2nc3c4ccccc4ccn3c2Cc2ccsc2)c1,/,.,.,6.0,3.3,.
COc1cccc(C(=O)Nc2ccc(S(=O)(=O)N3CCCCC3)cc2)c1OC,.,.,.,.,.,.
O=C(Nc1ccc(F)cc1)Nc1c(-c2ccc(F)cc2)nc2ncccn12,/,.,.,.,1.8,.
CCC1(c2ccccc2)SC(N)=NC1=O (configuration not stated),6.6,.,.,.,.,.
COC(=O)c1sc2nc(C)cc(C)c2c1N,.,.,.,.,.,.
O=Cc1cccn1-c1ccccc1,.,.,.,.,.,.
CCCc1nc2ccc(C)cn2c1Cc1cccc(F)c1,/,.,3.9,.,1.9,.
O=C(CSC1=NCCS1)Nc1nc2ccccc2s1,.,.,.,.,1.2,.
O=C(CSc1nc2nc(-c3cccs3)cc(C(F)(F)F)c2c(=O)[nH]1)C(F)(F)F,.,.,.,.,.,13
Cc1ccc(-n2c(=S)[nH]c3c(oc4ccccc43)c2=O)cc1C,.,.,.,.,.,.
Cc1ccc(C)c(N(CC(=O)Nc2ccccc2C(=O)NCc2ccco2)S(=O)(=O)c2ccccc2)c1,.,.,.,.,.,.
CCOc1ccc(Nc2nc(N)c3ccccc3n2)cc1,.,.,.,.,1.4,.
CC(=O)Nc1ccc(/C=C2\CCc3ccccc3C2=O)cc1,.,.,.,6.1,.,.
O=C(c1cccc(S(=O)(=O)N2CCCCC2)c1)N1CCc2ccccc21,.,.,.,5.9,.,.
CC(=O)Cc1nsc(Nc2ccccc2)n1,.,.,.,.,.,.
COc1cc(/C=N/Nc2ccccn2)ccc1OCC(C)C,.,.,.,.,.,11
COc1cc(C(=O)Nc2cccc(-c3cn4cccnc4n3)c2)cc(OC)c1OC,.,.,.,.,.,.
Cc1cccc(C=NNc2cc(C)c3cccc(C)c3n2)n1,/,.,.,.,.,12
Cc1ccc(/C=N/NC(=O)NC2CCCCC2)o1,.,.,.,.,.,.
